In all, about 8,000 compounds went through this assay and fewer than 10 were called active. The list is a sample of the results. Values without a mark were called inactive. No rule for the calls is given here.

In the test the test system is hedgehog, isoform A (Drosophila melanogaster). Put plainly: Drosophila hedgehog isoform A inhibitors, primary screen, biochemical, plate reader, single concentration (AID 588832).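 Also: 0% = neutral control wells and 100% = positive control wells.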 The note with it: Biochemical plate reader assay, at 30.3 µM, hits give high values.
`CCCc1cc(C(=O)NCC(C)C)no1`: the inhibition was 5.23%.

As to `Cc1ccccc1C(=O)Nc1nnc(S(=O)(=O)N2CCCCC2)s1`, the inhibition is 3.67%.

In the case of `O=C(NCc1cn2ccsc2n1)c1c(F)cccc1Cl`, the inhibition was 5.46%.

For `CC(C)[C@H](NC(=O)[C@@H]1Cc2c([nH]c3ccccc23)C2c3ccccc3C(=O)N21)C(=O)N1CCC[C@H]1C(=O)O` (stereo partly specified), the inhibition was 5.17%.

Take `Cc1ccc(S(=O)(=O)NCc2ccc3c(c2)cc(C)n3C)cc1`: the inhibition was 11.8%.

On to `CC1C(=O)Nc2ccc(S(=O)(=O)N3CCN(c4cccc(Cl)c4)CC3)cc2NC1=O` (stereo unspecified), for which the inhibition is 7.02%.

On to `CCCCNC(=S)NCc1ccc2[nH]c(C)cc2c1`, for which the inhibition was -0.909%.

Consider `CCCCCCc1cc2cc(/C(N)=N/NC(=O)c3ccncc3)c(=O)oc2cc1O`, for which the inhibition was 10.7%.

Consider `CCN(Cc1ccccc1)S(=O)(=O)c1cc(C(=O)OC)n(C)c1`, for which the inhibition was 6.72%.

As for `Cn1cc(S(=O)(=O)N2CCc3ccccc32)cc1C(=O)NC1CCCCC1`, the inhibition was 10.2%.

On to `Cc1[nH]c2ccccc2c1SCC(=O)N1CCCc2ccccc21`, for which the inhibition is 1.79%.

Take `CCOc1ccc(-c2nc(CS(=O)(=O)CC(=O)NCc3ccc(F)cc3)c(C)o2)cc1`: the inhibition is 3.57%.

`CC1CCN(Cc2ccc(NC(=O)C3CCN(c4nnc(-n5cccc5)s4)CC3)cc2)CC1`: the inhibition was 1.99%.

With `COc1ccc(CN2CCN(C(=O)Cn3ncn4cccc4c3=O)CC2)c(OC)c1OC`, the inhibition is 2.17%.

Regarding `CCSc1nnc2c(n1)OC(c1ccc(C(=O)O)cc1)N(C(C)=O)c1ccccc1-2` (stereo unspecified), the inhibition was 0.848%.

On to `CCOc1ccc(NC(=O)CSc2nc3ccccc3nc2N2CCOCC2)cc1`, for which the inhibition was 7.08%.

As to `Cc1cccc(-n2c(CNC(=O)c3ccccc3)nnc2SCC(=O)Nc2nccs2)c1`, the inhibition was 12.5%.

For the molecule `COc1c2c(c(C)c3c1C(=O)OC3)O[C@@]1(C)CC[C@@]3(O)C(C)(C)OC(=O)CC[C@]3(C)[C@H]1C2`, the inhibition is -1.82%.

Take `CCOC(=O)C(C)n1cnc2c(nnn2-c2ccc(F)cc2)c1=O` (stereo unspecified): the inhibition was 7.02%.

As to `Cc1cc2cc(CNC(=O)c3ccc(S(=O)(=O)N4CCCCC4)cc3)ccc2[nH]1`, the inhibition is 5.36%.

Consider `O=c1c(Cc2ccccc2O)c(O)nc2n1CCCS2`, for which the inhibition was 3.39%.

Take `O=C(Cn1cc2c(n1)CCCC2)NCCCN1CCN(Cc2ccccc2)CC1`: the inhibition was 4.17%.

For `COc1cc(OC)c(NS(=O)(=O)c2coc(C(N)=O)c2)cc1Cl`, the inhibition was 25%.

Consider `CSC1=NCCN1C(=O)c1ccc(S(=O)(=O)N2CCCC2)cc1`, for which the inhibition is -1.85%.

As to `COc1ccc(S(=O)(=O)NCc2ccc3c(c2)cc(C)n3C)cc1`, the inhibition is 62.3% (active).

Turning to `Cc1cc(Nc2ccc(C(C)C)cc2)n2ncnc2n1`, the inhibition is 6.72%.

With `CC1(C2CCC3(C)OC3C2)CO1` (stereo unspecified), the inhibition was 7.18%.

In the case of `O=C(COc1ccc2c(c1)oc(=O)c1ccccc12)N[C@@H](Cc1ccccc1)C(=O)O`, the inhibition is 0%.

As to `Cc1ccc(CNC(=O)[C@@H](NC(=O)C2CCN(C(=O)[C@@H]3CCCN3)CC2)C(C)C)cc1`, the inhibition is 8.17%.

As for `COc1ccc2c(c1OC)C(=O)N1C2SC[C@H]1C(=O)NC1CCCCC1` (stereo partly specified), the inhibition is 4.89%.

For `CCOC(=O)Cn1c(=O)n(Cc2ccco2)c(=O)c2ccc(C(=O)NC3CCCC3)cc21`, the inhibition was -13%.

Values taken from PubChem BioAssay AID588832 (Broad Institute, 2011).
